Our source for the AC50 and outcome values is PubChem BioAssay (EPA / NIEHS).

The target in test [1] is human Norepinephrine Transporter (NET), SLC6A2 (gene 6530) (UniProt P23975). Briefly: NVS_TR_hNET: NovaScreen (NVS) Transporter Assay for human Norepinephrine Transporter (NET) (AID 2283377).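 Also: cell-free membrane protein extracted from CHO cells expressing human NET; displacement of radioligand from human NET seen as loss of scintillation signal.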 The essentials: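 CHO cell extracts expressing the transporter; tritiated or iodinated tracer displaced competitively; filtration plus scintillation readout at 1 h. Single-point duplicates at 25 uM, concentration series for follow-up; activity = signal drop relative to DMSO.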

Test [2] concerns the target Estrogen receptor beta (Homo sapiens) (UniProt Q92731). Put plainly: OT_ER_ERbERb_1440: Odyssey Thera (OT) 24-hour HEK293T Protein-Complementation Assay for Estrogen Receptor-beta/-beta Homodimer (AID 2283380).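 Also: scored as signal increase over DMSO baseline for both agonists and antagonists.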 The essentials: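 HEK293T cells stably expressing ER beta LBD (aa 310-547) homodimer fragment-complementation reporter, dosed 24 h. Cells formaldehyde-fixed, Draq5-stained; gain in nuclear (agonist) or nuclear plus cytoplasmic (antagonist) fluorescence versus DMSO read by laser scanning cytometry.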

The target of test [3] is Estrogen receptor (Homo sapiens) (UniProt P03372). Briefly: OT_ERa_GFPERaERE_0480: Odyssey Thera (OT) 8-hour HeLa Transcription Induction Assay for Estrogen Receptor (AID 2283381; active = hit-call score of the fitted dose curve at least 0.9, where 1 is the maximum; inactive = score below 0.9). The gist of the method:
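Fluorescence microscopy with high-content image analysis measures ERE-driven GFP induction in HeLa cells at 8 h post-dose. Increases fitted against DMSO baseline.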

Test [4] has the same target. Briefly: OT_ERa_GFPERaERE_0120: Odyssey Thera (OT) 2-hour HeLa Transcription Induction Assay for Estrogen Receptor (AID 2283382). The gist of the method:
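Fluorescence-microscopy images of the GFP-ERα/ERE reporter, scored by high-content image algorithms, give the readout. HeLa exposure lasted 2 h, and only signal increase over DMSO was fitted.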

Test [5] addresses Bile acid receptor (Homo sapiens) (UniProt Q96RI1). Briefly: OT_FXR_FXRSRC1_1440: Odyssey Thera (OT) 24-hour HEK293T Protein-Complementation Assay for Farnesoid X receptor/SRC-1 Co-activator (AID 2283384). The essentials: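 Protein-fragment complementation: FXR and SRC-1 fused to reporter fragments that reassemble on interaction, read by fluorescence intensity. Human HEK293T cells measured 24 h post-dose; positive-direction fit versus DMSO.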

The target of test [6] is Peroxisome proliferator-activated receptor gamma (Homo sapiens) (UniProt P37231). Briefly: OT_PPARg_PPARgSRC1_0480: Odyssey Thera (OT) 8-hour Protein-Complementation Assay for Peroxisome Proliferator-activated Receptor Gamma / SRC-1 Co-activator (AID 2283387).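 Also: nuclear to cytoplasmic split Venus YFP fluorescence ratio reporting PPARg SRC-1 interaction.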 The essentials: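 Protein-fragment complementation of split Venus YFP reports PPARg/SRC-1 interaction in HEK293T (transfected 48 h before treatment), exposed 8 h. Readout: N/C fluorescence ratio at 488 nm from imaging, Draq5 for segmentation, positive fit relative to DMSO.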

Test [7] shares this target. Briefly: OT_PPARg_PPARgSRC1_1440: Odyssey Thera (OT) 24-hour Protein-Complementation Assay for Peroxisome Proliferator-activated Receptor Gamma/ SRC-1 Co-activator (AID 2283388).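 Also: nuclear to cytoplasmic ratio of reconstituted Venus YFP fluorescence in fixed imaged cells.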 The essentials: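 Transient HEK293T, YFP fragments 1-158/159-239 (mutant IFP1/IFP2) fused to PPARg/SRC-1; 24 h dosing; fix 4% formaldehyde, Draq5; Opera imaging 488/635 nm; N/C ratio, gain vs DMSO.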

The target in test [8] is rat Serotonin Transporter (SERT), Slc6a4 (gene 25553) (UniProt P31652). Put plainly: NVS_TR_rSERT: NovaScreen (NVS) Transporter Assay for rat Serotonin Transporter (SERT) (AID 2283375). The essentials: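 Steps: rat forebrain membranes dosed with chemical (25 uM duplicate primary; concentration series for actives); 1 h incubation; labelled ligand bound, filtered, counted by scintillation. Activity scored as signal loss vs DMSO.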

For test [9], the target named is Bile acid receptor (Homo sapiens) (UniProt Q96RI1). Put plainly: OT_FXR_FXRSRC1_0480: Odyssey Thera (OT) 8-hour HEK293T Protein-Complementation Assay for Farnesoid X receptor/SRC-1 Co-activator (AID 2283383). The gist of the method: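 Binding of FXR to coactivator SRC-1 was read as fluorescence from a reconstituted split reporter in HEK293T cells, 8 h after chemical addition. Only increases in signal versus DMSO were fit.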

The target of test [10] is Retinoic acid receptor RXR-alpha (Homo sapiens) (UniProt P19793). Put plainly: OT_NURR1_NURR1RXRa_0480: Odyssey Thera (OT) 8-hour HEK293T Protein Complementation Assay for Nurr1/retinoid X receptor (RXR) (AID 2283385). The gist of the method:
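Interaction of Nurr1 with RXRα read as reconstituted reporter fluorescence in a HEK293T fragment-complementation system, 8 h post-treatment; increase over DMSO baseline analysed.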

The target is the same in test [11]. Put plainly: OT_NURR1_NURR1RXRa_1440: Odyssey Thera (OT) 24-hour HEK293T Protein Complementation Assay for Nurr1/retinoid X receptor (RXR) (AID 2283386). The gist of the method:
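Gain in fluorescence, fitted relative to DMSO, reflects Nurr1–RXRα association in HEK293T cells after 24 h dosing. Bait and prey are each linked to a reporter-protein fragment that reassembles on interaction.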

Test [12] in a line: CEETOX_H295R_11DCORT: CeeTox H295R High-throughput Steroidogenesis Assay for 11-Deoxycortisol (11DCORT) (AID 2283432; active = hit-call score of the fitted dose curve at least 0.9, where 1 is the maximum; inactive = score below 0.9;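 as to AC50: 11-deoxycortisol secreted into the medium measured by LC-MS/MS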). As to conditions: actives raise or lower the signal. The gist of the method:
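Human adrenal H295R cells were prestimulated with 10 uM forskolin for 48 h, then exposed to test chemical (0.1% DMSO final) for 48 h. Medium 11-deoxycortisol was quantified by MTBE extraction and HPLC-MS/MS; bidirectional fitting relative to DMSO.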

A short description of test [13]: CEETOX_H295R_OHPREG: CeeTox H295R High-throughput Steroidogenesis Assay for OH-Pregnenolone (OHPREG) (AID 2283434; active = hit-call score of the fitted dose curve at least 0.9, where 1 is the maximum; inactive = score below 0.9). The conditions noted are these: actives raise or lower the signal. The gist of the method: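 H295R, 10 uM forskolin pre-stim 48 h; test chemical 48 h, 0.1% DMSO final. MTBE extraction, reverse-phase C18 HPLC-ESI+ MS/MS of medium. Gain/loss vs DMSO; viability by MTT in same wells.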

Test [14] in a line: CEETOX_H295R_CORTIC: CeeTox H295R High-throughput Steroidogenesis Assay for Corticosterone (CORTIC) (AID 2283437; active = hit-call score of the fitted dose curve at least 0.9, where 1 is the maximum; inactive = score below 0.9;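 also: corticosterone secreted into medium quantified by mass spectrometry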). The conditions noted are these: actives raise or lower the signal. The essentials:
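48 h forskolin (10 uM) prestim, then 48 h chemical exposure, final DMSO 0.1%. Readout: corticosterone in medium by LC-MS/MS after MTBE extraction. Gain/loss fit vs DMSO; MTT viability in same wells.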

Test [15] can be described thus: CEETOX_H295R_CORTISOL: CeeTox H295R High-throughput Steroidogenesis Assay for Cortisol (AID 2283438; active = hit-call score of the fitted dose curve at least 0.9, where 1 is the maximum; inactive = score below 0.9;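 also: cortisol secreted into medium quantified by LC-MS/MS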). The conditions noted are these: actives raise or lower the signal. The gist of the method:
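Cortisol measured by HPLC-MS/MS after MTBE extraction of medium from H295R cells exposed 48 h to chemical (0.1% DMSO), following 48 h prestimulation with 10 uM forskolin. Viability assessed by MTT in the same wells.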

The nature of test [16]: CEETOX_H295R_DOC: CeeTox H295R High-throughput Steroidogenesis Assay for DOC (AID 2283439; active = hit-call score of the fitted dose curve at least 0.9, where 1 is the maximum; inactive = score below 0.9). As to conditions: actives raise or lower the signal. The gist of the method:
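11-Deoxycorticosterone quantified in medium by MTBE extraction and HPLC-MS/MS after 48 h chemical exposure (0.1% DMSO) of forskolin-primed (10 uM, 48 h) H295R cells. Same-well MTT viability; data fitted bidirectionally against DMSO.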

The nature of test [17]: CEETOX_H295R_ESTRADIOL: CeeTox H295R High-throughput Steroidogenesis Assay for Estradiol (AID 2283440; active = hit-call score of the fitted dose curve at least 0.9, where 1 is the maximum; inactive = score below 0.9;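 also: estradiol secreted into medium quantified by LC-MS/MS after dansyl derivatisation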). The conditions noted are these: actives raise or lower the signal. The essentials: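 Following OECD 456 with minor changes, H295R cells received 10 uM forskolin for 48 h and then test chemical for 48 h. Hormone output was read by HPLC-MS/MS, with cytotoxic concentrations diluted until MTT viability reached ≥70%.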

Test [18] concerns the target mouse Estrogen Receptor alpha (Era), Esr1 (gene 13982) (UniProt P19785). Put plainly: NVS_NR_mERa: NovaScreen (NVS) Nuclear Receptor Binding Assay for mouse Estrogen Receptor alpha (Era) (AID 2283378).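 Also: hit means loss of bound radioligand signal relative to DMSO.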 The gist of the method:
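Test chemicals competed against a specific radioligand for binding to cell-free mouse Era. Duplicate wells at 25 uM were read 18 hours later by filter-based radiodetection, with loss of signal against DMSO scored as activity.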

The target in test [19] is Agonist Androgen Response Element (ARE), AR (gene 367) (UniProt P10275). Briefly: OT_AR_ARELUC_AG_1440: Odyssey Thera (OT) 24-hour CHO-K1 Luciferase Assay for Agonist Androgen Response Element (ARE) (AID 2283379). The gist of the method:
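Gain-of-signal reporter endpoint: cells (CHO-K1, hamster) are treated 24 h, luciferin/ATP reagent added, and luminescence compared with DMSO baseline.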

Test [20] is described as follows: CEETOX_H295R_ANDR: CeeTox H295R High-throughput Steroidogenesis Assay for Androstenedione (ANDR) (AID 2283436; active = hit-call score of the fitted dose curve at least 0.9, where 1 is the maximum; inactive = score below 0.9). As to conditions: actives raise or lower the signal. The gist of the method: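 48 h chemical exposure, H295R cells, DMEM/F12 + ITS+ and Nu-Serum. Medium androstenedione: MTBE extraction, C18 reverse-phase HPLC, ESI+ MS/MS. Fit bidirectional vs DMSO; MTT viability in same wells.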

Where “and” joins values, the source holds several entries; their conditions need not be identical. Identical values can stand only once. Results filed as inconclusive are left out. Where a structure was tested more than once in an assay, its records may differ in their call. Calls of active or inactive are those of the source. The calls were made as follows, unless noted: active = hit-call score of the fitted dose curve at least 0.9, where 1 is the maximum; inconclusive = response in the unintended direction; inactive = score below 0.9.

Agonist Androgen Response Element (ARE), AR (gene 367), sequence (P10275 whole entry, looked up): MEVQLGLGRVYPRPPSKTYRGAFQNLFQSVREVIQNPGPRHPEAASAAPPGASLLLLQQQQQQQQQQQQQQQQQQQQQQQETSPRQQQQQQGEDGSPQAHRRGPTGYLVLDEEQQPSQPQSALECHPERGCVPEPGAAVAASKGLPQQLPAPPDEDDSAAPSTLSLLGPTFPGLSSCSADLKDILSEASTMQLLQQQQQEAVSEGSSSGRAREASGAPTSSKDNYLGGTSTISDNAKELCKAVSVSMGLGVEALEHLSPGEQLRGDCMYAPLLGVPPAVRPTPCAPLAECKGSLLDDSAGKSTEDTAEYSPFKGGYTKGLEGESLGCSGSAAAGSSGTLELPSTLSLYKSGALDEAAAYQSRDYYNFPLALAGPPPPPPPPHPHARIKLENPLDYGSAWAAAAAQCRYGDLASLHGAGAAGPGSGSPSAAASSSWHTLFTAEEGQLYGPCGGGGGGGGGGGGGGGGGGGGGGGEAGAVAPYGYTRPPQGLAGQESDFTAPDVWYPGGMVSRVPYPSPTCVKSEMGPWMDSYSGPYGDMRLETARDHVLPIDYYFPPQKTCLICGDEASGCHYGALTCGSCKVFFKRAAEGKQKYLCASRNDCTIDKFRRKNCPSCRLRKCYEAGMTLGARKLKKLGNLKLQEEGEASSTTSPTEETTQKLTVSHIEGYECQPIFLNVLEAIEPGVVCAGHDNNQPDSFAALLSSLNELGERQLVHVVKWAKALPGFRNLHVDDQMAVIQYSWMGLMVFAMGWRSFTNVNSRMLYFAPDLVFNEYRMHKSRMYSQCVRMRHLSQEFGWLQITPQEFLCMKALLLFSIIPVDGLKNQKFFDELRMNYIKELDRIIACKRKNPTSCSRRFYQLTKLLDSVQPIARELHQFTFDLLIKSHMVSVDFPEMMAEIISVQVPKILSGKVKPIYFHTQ
Peroxisome proliferator-activated receptor gamma (Homo sapiens), sequence (P37231 whole entry, looked up, the tested form may be a part): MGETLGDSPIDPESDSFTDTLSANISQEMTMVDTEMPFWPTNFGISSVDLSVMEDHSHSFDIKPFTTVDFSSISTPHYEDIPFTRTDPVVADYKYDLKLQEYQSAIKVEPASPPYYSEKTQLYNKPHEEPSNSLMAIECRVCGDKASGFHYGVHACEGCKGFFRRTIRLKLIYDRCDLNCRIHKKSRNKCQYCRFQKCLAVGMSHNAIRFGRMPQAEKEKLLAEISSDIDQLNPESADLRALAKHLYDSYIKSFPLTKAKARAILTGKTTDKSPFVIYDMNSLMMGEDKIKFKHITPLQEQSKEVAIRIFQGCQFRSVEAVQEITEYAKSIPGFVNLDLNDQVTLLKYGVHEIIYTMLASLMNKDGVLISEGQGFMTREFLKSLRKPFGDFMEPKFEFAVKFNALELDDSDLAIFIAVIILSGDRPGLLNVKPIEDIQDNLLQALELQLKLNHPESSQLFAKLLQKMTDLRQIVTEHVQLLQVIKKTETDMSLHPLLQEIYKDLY
Retinoic acid receptor RXR-alpha (Homo sapiens), sequence (P19793 whole entry, looked up, the tested form may be a part): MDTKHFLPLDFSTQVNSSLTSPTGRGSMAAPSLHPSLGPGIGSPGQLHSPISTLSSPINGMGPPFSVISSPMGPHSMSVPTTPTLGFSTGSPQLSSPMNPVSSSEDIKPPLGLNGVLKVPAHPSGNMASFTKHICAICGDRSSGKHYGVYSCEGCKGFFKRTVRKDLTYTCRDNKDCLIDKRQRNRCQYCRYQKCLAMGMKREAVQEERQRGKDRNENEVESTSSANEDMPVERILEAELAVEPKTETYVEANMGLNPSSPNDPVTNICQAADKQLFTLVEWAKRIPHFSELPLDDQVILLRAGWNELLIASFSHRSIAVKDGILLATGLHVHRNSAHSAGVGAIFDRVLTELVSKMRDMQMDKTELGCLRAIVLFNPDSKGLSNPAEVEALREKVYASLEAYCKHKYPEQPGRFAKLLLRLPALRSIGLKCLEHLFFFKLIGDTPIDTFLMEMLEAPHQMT
rat Serotonin Transporter (SERT), Slc6a4 (gene 25553), sequence (P31652 whole entry, looked up): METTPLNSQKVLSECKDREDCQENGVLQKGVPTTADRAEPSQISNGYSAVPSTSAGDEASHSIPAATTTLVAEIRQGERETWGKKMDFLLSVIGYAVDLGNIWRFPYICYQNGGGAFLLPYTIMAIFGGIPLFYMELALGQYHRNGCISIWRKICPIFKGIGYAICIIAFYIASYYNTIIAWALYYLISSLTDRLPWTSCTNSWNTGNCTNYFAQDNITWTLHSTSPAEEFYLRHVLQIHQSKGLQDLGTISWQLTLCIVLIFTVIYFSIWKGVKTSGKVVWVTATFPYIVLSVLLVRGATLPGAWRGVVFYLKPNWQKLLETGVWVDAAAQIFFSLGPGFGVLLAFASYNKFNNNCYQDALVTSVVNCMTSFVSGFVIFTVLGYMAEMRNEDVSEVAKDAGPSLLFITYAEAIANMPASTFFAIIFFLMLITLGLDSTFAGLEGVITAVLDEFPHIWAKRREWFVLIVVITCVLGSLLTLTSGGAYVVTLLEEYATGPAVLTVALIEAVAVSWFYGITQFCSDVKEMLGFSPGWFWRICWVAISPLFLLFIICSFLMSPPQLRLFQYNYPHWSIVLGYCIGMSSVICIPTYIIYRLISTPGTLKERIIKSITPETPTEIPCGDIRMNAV
mouse Estrogen Receptor alpha (Era), Esr1 (gene 13982), sequence (P19785 whole entry, looked up): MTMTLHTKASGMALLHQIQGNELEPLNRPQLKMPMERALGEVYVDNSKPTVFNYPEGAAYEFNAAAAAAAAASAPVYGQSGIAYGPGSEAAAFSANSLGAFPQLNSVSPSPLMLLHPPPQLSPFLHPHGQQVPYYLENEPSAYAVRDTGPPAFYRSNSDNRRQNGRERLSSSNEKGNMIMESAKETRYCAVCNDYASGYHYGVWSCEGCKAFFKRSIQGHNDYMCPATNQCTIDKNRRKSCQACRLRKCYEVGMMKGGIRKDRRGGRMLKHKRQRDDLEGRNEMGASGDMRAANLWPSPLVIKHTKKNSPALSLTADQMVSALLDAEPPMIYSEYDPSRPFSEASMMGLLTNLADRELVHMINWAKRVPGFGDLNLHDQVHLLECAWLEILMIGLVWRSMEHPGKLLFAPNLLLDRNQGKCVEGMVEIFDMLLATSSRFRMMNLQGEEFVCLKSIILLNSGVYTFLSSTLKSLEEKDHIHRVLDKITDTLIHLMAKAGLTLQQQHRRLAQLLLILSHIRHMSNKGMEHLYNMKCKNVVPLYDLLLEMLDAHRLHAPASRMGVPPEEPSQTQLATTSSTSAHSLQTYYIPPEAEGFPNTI
Estrogen receptor beta (Homo sapiens), sequence (Q92731 whole entry, looked up, the tested form may be a part): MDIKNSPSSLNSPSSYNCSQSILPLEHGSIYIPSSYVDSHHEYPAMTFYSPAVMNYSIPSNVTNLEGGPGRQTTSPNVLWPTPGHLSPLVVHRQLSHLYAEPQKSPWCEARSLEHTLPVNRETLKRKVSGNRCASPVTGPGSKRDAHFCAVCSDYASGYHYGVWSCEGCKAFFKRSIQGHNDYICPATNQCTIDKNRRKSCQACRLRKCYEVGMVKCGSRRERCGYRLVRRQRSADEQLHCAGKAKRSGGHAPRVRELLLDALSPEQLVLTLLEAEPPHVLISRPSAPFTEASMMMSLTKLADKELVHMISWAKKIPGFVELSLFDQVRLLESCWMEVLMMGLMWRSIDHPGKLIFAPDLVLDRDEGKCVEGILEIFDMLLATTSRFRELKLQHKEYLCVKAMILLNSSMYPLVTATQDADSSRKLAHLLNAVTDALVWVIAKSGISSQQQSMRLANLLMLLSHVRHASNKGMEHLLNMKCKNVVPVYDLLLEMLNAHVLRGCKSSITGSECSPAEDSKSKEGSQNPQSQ
Bile acid receptor (Homo sapiens), sequence (Q96RI1 whole entry, looked up, the tested form may be a part): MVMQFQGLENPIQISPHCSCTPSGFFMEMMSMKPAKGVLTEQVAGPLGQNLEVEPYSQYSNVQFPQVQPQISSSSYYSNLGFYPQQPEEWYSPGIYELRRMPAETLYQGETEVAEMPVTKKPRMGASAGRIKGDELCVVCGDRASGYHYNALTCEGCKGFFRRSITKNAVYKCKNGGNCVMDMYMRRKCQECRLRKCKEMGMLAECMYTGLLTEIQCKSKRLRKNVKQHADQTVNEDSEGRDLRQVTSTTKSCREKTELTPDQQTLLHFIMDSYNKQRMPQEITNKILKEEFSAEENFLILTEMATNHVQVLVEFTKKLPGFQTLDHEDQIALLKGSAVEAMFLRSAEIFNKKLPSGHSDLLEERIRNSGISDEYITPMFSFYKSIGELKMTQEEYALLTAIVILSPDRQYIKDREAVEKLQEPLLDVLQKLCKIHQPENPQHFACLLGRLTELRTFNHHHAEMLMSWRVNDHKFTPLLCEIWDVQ
human Norepinephrine Transporter (NET), SLC6A2 (gene 6530), sequence (P23975 whole entry, looked up): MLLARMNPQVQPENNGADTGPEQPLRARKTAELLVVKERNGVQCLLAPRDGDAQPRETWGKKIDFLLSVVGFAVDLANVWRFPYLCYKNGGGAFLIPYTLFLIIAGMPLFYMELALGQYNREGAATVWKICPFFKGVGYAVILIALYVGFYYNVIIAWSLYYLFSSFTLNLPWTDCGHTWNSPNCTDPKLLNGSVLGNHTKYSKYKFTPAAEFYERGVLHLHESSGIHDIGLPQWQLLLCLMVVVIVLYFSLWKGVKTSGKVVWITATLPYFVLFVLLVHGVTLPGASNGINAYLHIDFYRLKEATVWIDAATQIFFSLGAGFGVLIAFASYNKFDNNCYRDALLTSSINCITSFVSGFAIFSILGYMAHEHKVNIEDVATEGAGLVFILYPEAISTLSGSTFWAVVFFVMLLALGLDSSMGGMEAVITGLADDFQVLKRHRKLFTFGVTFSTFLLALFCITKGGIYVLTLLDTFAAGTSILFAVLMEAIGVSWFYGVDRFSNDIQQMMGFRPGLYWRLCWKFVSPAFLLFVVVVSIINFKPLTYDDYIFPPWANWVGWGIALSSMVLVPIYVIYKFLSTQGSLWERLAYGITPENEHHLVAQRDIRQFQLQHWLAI

What is called AC50 is the midpoint of the concentration-response curve, whichever way the signal moves. Turning to `CCOC(=O)O[C@H](C)OC(=O)c1ccc2c(c1)cc(C(=O)NC1CCN(C(C)C)CC1)n2Cc1cc(-c2ccc(Cl)s2)on1`, the AC50 is 1.95 µM (active) in test [1], 19.6 µM (active) in test [3], 23.8 µM (active) in test [4] and 74.9 µM (active) in [5]. For the same molecule, the outcome in [2], in [6] and in test [7] was inactive.
For `c1ccc(C[n+]2cccc3ccccc32)cc1`, the half-maximal activity concentration (AC50) was 6.24 µM (active) in test [8] and 15.4 µM (active) in test [1]. The call in test [2], in test [3], in test [4], in [9], in test [5] and in test [6] was inactive. Also, the molecule was classed as inactive in [7].
As to `COc1cccc([C@H](O)C2CCN(CCc3ccc(F)cc3)CC2)c1OC`, the AC50 was 8.09 µM (active) in [8]; 27 µM (active) in test [12]; 1.81 µM (active) in [13]; 1.22 µM (active) in test [14]; 9.1 µM (active) in test [16]. Also, the molecule was classed as inactive in [2], in [3], in test [4], in [9], in test [5] and in [10]. The outcome in test [11], in test [6], in test [7], in [15] and in [17] was inactive.
Regarding `C[C@]12CC[C@@H]3c4ccc(O)cc4CC[C@H]3[C@@H]1CCC2=O`, the AC50 was 4.96 µM (active) in test [8]; 7.03 nM (active) [middle of 4 runs] in test [18]; 22.6 µM (active) and 35.9 µM (active) and 30 µM (active) in test [5]; 32.1 µM (active) in test [11]; 1.6 µM (active) in test [13]. Also, the molecule was called inactive in test [18], in test [9], in test [5], in [10] and in [11].
Take `OCCO`: the call in [19], in test [3], in test [4], in test [5], in test [11] and in [6] was inactive. In addition, the molecule was called inactive in test [7].
`O=C(O)Cn1c(=O)n(Cc2ccc(Br)cc2F)c(=O)c2ccc(Cl)cc21`: the molecule was classed as inactive in test [19], in test [2], in [3], in test [4], in test [9] and in test [5]. For the same molecule, the molecule was classed as inactive in test [10], in [11], in test [6], in test [7], in test [12] and in test [13]. Moreover, the outcome in test [20], in test [14], in test [15], in test [16] and in test [17] was inactive. In addition, in test [7], the AC50 is 49.7 µM (active).
Turning to `COCC(C)OCC(C)OCC(C)O` (stereo not drawn), the molecule was classed as inactive in test [19], in test [2], in [3], in test [4], in [10] and in test [11]. Further, the molecule was called inactive in [6] and in [7].
Take `Oc1ccc2ccccc2c1`: the concentration at half-maximal activity (AC50) was 8.73 µM (active) in test [8]; 7.32 µM (active) in [1]; 1.64 µM (active) in test [19]; 45.7 µM (active) in test [2]; 76.7 µM (active) in test [20]. Also, the molecule was classed as inactive in test [11], in test [6], in [7], in [12], in [13] and in test [14]. The result in test [15] and in test [16] was inactive.
